Screening data (PubChem)
This is a sample that favours compounds with a hit; in the whole collection about 11% have one here.
Pf growth 48h = Primary qHTS for delayed death inhibitors of the malarial parasite plastid, 48 hour incubation. Potency, µM (series often up to 28.7 µM), usual class: inhibitors. 5.9% of 310,000 active. P. falciparum luciferase growth in erythrocytes, 48 h
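Growth was read as firefly luciferase luminescence after a 48 h, 37 C, 5% CO2 exposure of compounds to reporter-bearing P. falciparum cultures (0.1% parasitemia, 2% hematocrit final) in Albumax-supplemented RPMI 1640.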
Pf growth 96h = Primary qHTS for delayed death inhibitors of the malarial parasite plastid, 96 hour incubation; AID 504834, 2011; Potency, µM (highest dose often 28.7 µM), most hits filed as inhibitors; P. falciparum luciferase reporter growth, 96 h; 6.9% of 320,000 active
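Erythrocytes infected with luciferase-expressing P. falciparum were dispensed at 2% hematocrit and 0.05% parasitemia (final), then incubated with compounds 96 hours at 37 C in 5% CO2. Luminescence after detection reagent addition reported growth.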
AMA1 RON2 block = qHTS for Inhibitors of AMA1-RON; Towards Development of Antimalarial Drug Lead: Primary Screen. 0.2% of 360,000 active. AlphaScreen AMA1-biotinylated RON2 peptide binding. AID 720542, 2013. Potency, µM (doses to about 58.2 µM), most hits filed as inhibitors; also: nearly all actives have a fitted effect of over 45% in size
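AMA1 (3D7) with his tag at 25 nM final met compounds first, then biotinylated RON2 peptide at 25 nM; detection used donor plus acceptor beads, 10 µg/mL apiece, read by AlphaScreen after 30 min at room temperature.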
AmpC inh detg = qHTS Inhibitors of AmpC Beta-Lactamase (assay with detergent) | P00811 | Potency, µM (series often up to 114 µM), hits mostly inhibitors | AmpC hydrolysis of nitrocefin, absorbance 480 nm, 0.01% Triton | 0.041% of 370,000 active; also: nearly all actives have a fitted effect of over 25% in size
Target sequence (P00811 whole entry, looked up): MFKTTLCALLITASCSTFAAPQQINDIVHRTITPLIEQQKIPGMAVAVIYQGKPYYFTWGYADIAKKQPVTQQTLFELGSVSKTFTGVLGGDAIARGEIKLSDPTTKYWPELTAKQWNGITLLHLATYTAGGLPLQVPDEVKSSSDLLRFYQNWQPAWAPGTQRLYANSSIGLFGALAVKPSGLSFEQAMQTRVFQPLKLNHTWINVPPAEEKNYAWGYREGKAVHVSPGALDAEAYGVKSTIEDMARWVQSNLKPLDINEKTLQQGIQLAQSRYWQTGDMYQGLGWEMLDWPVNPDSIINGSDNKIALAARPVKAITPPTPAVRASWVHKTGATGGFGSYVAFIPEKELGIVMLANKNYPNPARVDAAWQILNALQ
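AmpC (5.3 nM in the dispensed reagent) in 20 mM phosphate pH 7.0 with 0.01% (detergent screen) or 0.0001% Triton X-100 was preincubated with compounds for 15 min at room temperature. Nitrocefin was then added from an 800 uM solution, and hydrolysis was followed at 480 nm.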
HCV inhibitor = qHTS Assay for Inhibitors of Hepatitis C Virus (HCV) | 3.4% of 340,000 active | Huh7.5.1 HCVcc-Cre infection, luciferase reporter, 44 h | AID 651820, 2012 | Potency, µM (top dose mostly 41.8 µM), hits mostly inhibitors
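Cells seeded at 1,000/well and cultured 4 h, then compounds added followed by HCVcc-Cre virus (~0.5 moi). After 44 h further culture, luciferase substrate was added, plates held 15 min at room temperature, and luminescence read for 15 sec.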
AmpC inh no detg = qHTS Inhibitors of AmpC Beta-Lactamase (assay without detergent) | P00811 | 0.52% of 330,000 active | AmpC nitrocefin hydrolysis, absorbance 480 nm, 0.0001% Triton | Potency, µM (series often up to 57.1 µM), hits mostly inhibitors; also: nearly all actives have a fitted effect of over 20% in size
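AmpC (5.3 nM in the dispensed reagent) in 20 mM phosphate pH 7.0 with 0.01% (detergent screen) or 0.0001% Triton X-100 was preincubated with compounds for 15 min at room temperature. Nitrocefin was then added from an 800 uM solution, and hydrolysis was followed at 480 nm.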
Numbers stand for hits. Calls follow the shape of the dose curve; as a rule, active = well fitted curve in the direction sought with a large enough effect; inconclusive = small, poorly fitted or top-dose-only effect, or another doubt; inactive = no such curve, though single readings can be large; an effect the other way counts as inactive or inconclusive.

Screening CC12CC[C@H]3[C@@H](CCC4(O)C[C@H](O)CCC34/C=N/NC(=O)c3ccccc3Cl)C1(O)CCC2C1=CC(=O)OC1 (stereo partly drawn) returned Pf growth 48h inactive, Pf growth 96h inactive, AMA1 RON2 block inactive, AmpC inh detg inactive, HCV inhibitor inactive and AmpC inh no detg inactive.
`CCN1C(=O)[C@@H]2Cc3c([nH]c4ccccc34)C(c3cc(OC)c(OC)c(OC)c3)N2C1=S` (stereo partly drawn) gave Pf growth 48h inconclusive, Pf growth 96h inconclusive, AMA1 RON2 block inactive, AmpC inh detg inactive, HCV inhibitor inconclusive and AmpC inh no detg inactive.
Screening O=C(Nc1ccc(-c2csc(Nc3cccc(C(F)(F)F)c3)n2)cc1)c1ccccc1 returned Pf growth 48h inconclusive, Pf growth 96h inconclusive, AMA1 RON2 block inactive, AmpC inh detg inactive, HCV inhibitor inconclusive and AmpC inh no detg inactive.
Screening O=C1COc2ccc(-c3cc(-c4ccccc4)c4c(n3)-c3ccccc3OC4)cc2N1 returned AmpC inh detg inactive.
CC(NC(=O)c1cc2ccccc2o1)c1ccccc1 (stereo not drawn) was read as Pf growth 48h inactive, Pf growth 96h inactive, AMA1 RON2 block inactive, AmpC inh detg inactive, HCV inhibitor inactive and AmpC inh no detg inactive.
`Cc1ccc(S(=O)(=O)NCc2ccc(N3CCN(C(=O)OC(C)(C)C)CC3)cc2)cc1` gave Pf growth 48h 13.1µM, Pf growth 96h 4.15µM, AMA1 RON2 block inactive, AmpC inh detg inactive, HCV inhibitor inconclusive and AmpC inh no detg inactive.
`COc1ccc(CNC(=O)Cc2c(C)c3c(cc(C)c4c(C)c(C)oc43)oc2=O)cc1` gave AmpC inh detg inactive.
Screening CCc1nc2nc(C)cc(Nc3ccc(OC)cc3OC)n2n1 returned AmpC inh detg inactive.
Screening CCOc1ccc(Cn2c(CNS(=O)(=O)c3ccc(Cl)s3)nc3cccnc32)cc1 returned AmpC inh detg inactive.
O=C1[C@@H]2Cc3c([nH]c4ccccc34)C(c3cccc([N+](=O)[O-])c3)N2C(=O)CN1C1CCN(Cc2ccccc2)CC1 (stereo partly drawn) was read as Pf growth 48h 9.3µM, Pf growth 96h 15µM, AmpC inh detg inactive and AmpC inh no detg inactive.
CC1CN(S(=O)(=O)c2cccc(-c3cn4cccnc4n3)c2)CC(C)O1 (stereo not drawn) was read as Pf growth 48h 7.4µM, Pf growth 96h inactive, AmpC inh detg inactive and AmpC inh no detg inactive.
`CC(C)c1ccc(NC(=O)CSc2nc(=O)[nH]c3c2CCCC3)cc1` gave Pf growth 48h inconclusive, Pf growth 96h inconclusive, AMA1 RON2 block inactive, AmpC inh detg inactive, HCV inhibitor inconclusive and AmpC inh no detg 35.5µM.
O=C(NC1CC(=O)N(c2ccc(F)cc2)C1)C1CCCC1 (stereo not drawn) was read as AmpC inh detg inactive.
`COc1ccc(C)cc1NC(=O)CN(c1ccccc1)S(C)(=O)=O` gave Pf growth 48h inactive, Pf growth 96h inconclusive, AMA1 RON2 block inactive, AmpC inh detg inactive, HCV inhibitor inactive and AmpC inh no detg inactive.
`Cc1cccc(NC(=O)/C(C#N)=C/c2cn(CC(=O)NCc3ccco3)c3ccccc23)c1C` gave Pf growth 48h inactive, Pf growth 96h inconclusive, AMA1 RON2 block inactive, AmpC inh detg inactive, HCV inhibitor inactive and AmpC inh no detg 14µM.
For COCCCNC(=O)c1cc2cc3cc(OC)ccc3nc2o1 the results were Pf growth 48h 10.4µM, Pf growth 96h inactive, AMA1 RON2 block inactive, AmpC inh detg inactive, HCV inhibitor inactive and AmpC inh no detg inactive.
`CCO[C@@H]1OC(C(=O)N2CCN(Cc3ccc4c(c3)OCO4)CC2)=C[C@H](C)[C@H]1CCCO` gave Pf growth 48h inconclusive, Pf growth 96h inconclusive, AMA1 RON2 block inactive, AmpC inh detg inactive, HCV inhibitor inactive and AmpC inh no detg inactive.
Screening COCc1nc2cccnc2n1C1CCN(S(=O)(=O)N(C)C)CC1 returned AmpC inh detg inactive.
For COc1ccc(CNC(=O)Cn2ncc3c(=O)oc4ccc(C)cc4c32)c(OC)c1 the results were AmpC inh detg inactive.
Screening COc1ccc(NC(=O)c2ccc(-c3nc(CSc4ccccc4)c(C)o3)cc2)c(OC)c1 returned AmpC inh detg inactive.
O=C(/C=C/c1cccs1)N1CCC2(CC1)Oc1ccc(Cl)cc1C(=O)C21CC(c2ccc(Cl)cc2)=NO1 (stereo not drawn) was read as AMA1 RON2 block inactive and HCV inhibitor inactive.
Cc1ccc(CNC(=O)C23CN(Cc4ccccc4)CC2C(c2cccc([N+](=O)[O-])c2)=NO3)cc1 (stereo not drawn) was read as Pf growth 48h 10µM, Pf growth 96h inconclusive, AMA1 RON2 block inactive, AmpC inh detg inactive, HCV inhibitor inactive and AmpC inh no detg inactive.
Screening CCCC(c1nnnn1C1CCCCC1)N1CCN(C(=O)c2ccco2)CC1 (stereo not drawn) returned Pf growth 48h 3.7µM, Pf growth 96h inactive, AMA1 RON2 block inactive, AmpC inh detg inactive, HCV inhibitor inactive and AmpC inh no detg inactive.
For O=C(Nc1ccncc1)C1c2ccccc2Oc2ccccc21 the results were Pf growth 48h 5.9µM, AMA1 RON2 block inactive, AmpC inh detg inactive, HCV inhibitor inactive and AmpC inh no detg inactive.
CN(C)c1cccc(C(=O)OCC(=O)N(C)c2ccccc2)c1 was read as Pf growth 48h inactive, Pf growth 96h inactive, AMA1 RON2 block inactive, AmpC inh detg inactive, HCV inhibitor inactive and AmpC inh no detg inactive.
CC(=O)Nc1ccc2nc(-c3ccccn3)[nH]c2c1 was read as Pf growth 48h inactive, Pf growth 96h inconclusive, AMA1 RON2 block inactive, AmpC inh detg inactive, HCV inhibitor inactive and AmpC inh no detg inactive.
Screening CC(C)[C@H](NC(=O)N1c2ccccc2NC(=O)[C@@H]1C(C)C)C(=O)N1CCC(C(=O)O)CC1 returned Pf growth 48h inactive, Pf growth 96h inactive, AMA1 RON2 block inactive, AmpC inh detg inconclusive, HCV inhibitor 31.6µM and AmpC inh no detg inactive.
Cc1cc(NC(=O)CSc2nc(CC(C)(C)C)nc3c2c(=O)n(C)c(=O)n3C)no1 was read as Pf growth 48h inactive, Pf growth 96h inactive, AMA1 RON2 block inactive, AmpC inh detg inactive, HCV inhibitor inactive and AmpC inh no detg 40µM.
`O=C(C[n+]1ccccc1)c1ccc(-c2ccccc2)cc1` gave Pf growth 48h inactive, Pf growth 96h inactive, AMA1 RON2 block inactive, AmpC inh detg inactive, HCV inhibitor inactive and AmpC inh no detg inactive.
For CCOC(=O)Cn1c(=O)n(CC2CCCO2)c2nc(-c3cccc(C)c3)nc(C(N)=O)c21 (stereo not drawn) the results were AmpC inh detg inactive.
For Cc1cccc(NC(NC(=O)c2cccnc2)C(Cl)(Cl)Cl)c1 (stereo not drawn) the results were Pf growth 48h inconclusive, Pf growth 96h 13.1µM, AMA1 RON2 block inactive, AmpC inh detg inactive, HCV inhibitor inactive and AmpC inh no detg inactive.
